NPR2 activator: GC-B (human) receptor activation; 370,000 tested, 0.11% active; activation, % at 10 µM; HEK293-GC-B cells, CNP EC30, cGMP TR-FRET; 0% at EC30 CNP, 100% saturating CNP; AID 1920062;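 active = activation at 10 µM reaching about 35% in either raw or pattern-adjusted values, limit read from the data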
bovine MsrA act: bovine methionine sulfoxide reductase A activation; purified bovine MsrA, absorbance read-out; activation, % at 10.6 µM; 360,000 tested, 0.3% active; AID 602163; in the data active = activation above about 7.5%;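 note: 0% = vehicle and 100% = reference activator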
MsrA inhibitor: inhibits bovine methionine sulfoxide reductase A | 360,000 tested, 0.75% active | inhibition, % at 15.5 µM | purified bovine MsrA, absorbance read-out | AID 651718;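 note: 0% = vehicle wells with enzyme and 100% = reference inhibitor wells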
HTR2A ag: mouse HTR2A agonism via beta-arrestin recruitment; CHO-K1 mHTR2A beta-arrestin complementation, luminescence; percent of 30 µM serotonin response; activation, % at 7.6 µM; 360,000 tested, 0.66% active; AID 624169;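 active = activation above a run cutoff, the mean activation of all tested compounds plus 3 SD, cut at about 14% in these data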;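 note: 0% = plate median of compound wells and 100% = 30 µM serotonin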
Target sequence (P35363 whole entry, looked up): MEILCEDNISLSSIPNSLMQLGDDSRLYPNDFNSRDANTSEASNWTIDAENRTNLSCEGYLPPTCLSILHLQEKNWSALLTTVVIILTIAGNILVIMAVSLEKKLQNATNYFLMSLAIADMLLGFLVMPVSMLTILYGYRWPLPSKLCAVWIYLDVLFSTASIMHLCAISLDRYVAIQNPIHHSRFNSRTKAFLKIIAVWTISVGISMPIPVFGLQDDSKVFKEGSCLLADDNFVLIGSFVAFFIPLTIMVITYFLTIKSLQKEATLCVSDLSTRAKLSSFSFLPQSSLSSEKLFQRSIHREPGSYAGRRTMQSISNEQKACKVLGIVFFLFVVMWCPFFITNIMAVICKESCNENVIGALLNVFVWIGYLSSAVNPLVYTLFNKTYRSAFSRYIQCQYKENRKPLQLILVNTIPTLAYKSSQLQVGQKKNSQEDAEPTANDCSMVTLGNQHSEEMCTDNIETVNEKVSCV
NPR1 activator: GC-A (human) enzyme activation | P16066 | AID 1671463 | activation, % at 10 µM | HEK293 GC-A cells, cGMP TR-FRET, EC30 ANP; 0% at EC30 ANP, 100% saturating ANP | 370,000 tested, 0.14% active; in the data active = activation above about 40%
MsrA inh confirm: bovine MsrA inhibition, confirmed. shares compounds with MsrA inhibitor. purified bovine MsrA, absorbance read-out. inhibition, % at 15.5 µM. 2,300 tested, 41% active;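 note: coupled to thioredoxin reductase with NADPH and selenocystamine and DMSO as substrate; 0% = vehicle only and 100% = full effect of reference inhibitor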
An asterisk follows results filed as active; x = not tested or not shown. An excerpt weighted towards active compounds, which were near 1.8% of everything screened. Cut-off read from the data, not from the text of the source, unless noted: active = inhibition above about 4.5%; inactive = the rest.

SMILES	NPR2 activator	bovine MsrA act	MsrA inhibitor	HTR2A ag	NPR1 activator	MsrA inh confirm
CSc1c(N(C)C)c(=O)c1=S	0	x	5.2*	x	4	4
Cc1oc2c(C)c3oc(=O)c(CC(=O)N[C@@H](CCCNC(N)=O)C(=O)O)c(C)c3cc2c1C	2	-1	4.9*	8	5	2
O=C(Nc1ccccn1)c1ccc([N+](=O)[O-])cc1Cl	8	-6	0	0	1	x
COc1ccc(/C=N/Nc2cc(=O)n(C)c(=O)n2C)cc1OC	-7	-8	4.7*	2	5	4.7*
COc1ccc(N2CCN(C(=O)CCS(=O)(=O)c3ccc(OC)cc3)CC2)cc1	2	-3	0	5	1	x
C[C@H]1COc2cc(F)ccc2S(=O)(=O)N1C	5	x	x	x	4	x
CCOC(=O)C1CCN(C(=O)C2CCN(S(=O)(=O)c3cccc4nsnc34)CC2)CC1	-2	-2	0	2	-2	x
Nc1[nH]c(C(=O)c2ccccc2)c(-c2ccc(Cl)cc2Cl)c1C(=O)c1cccs1	2	x	x	x	-20	x
O=C(CCc1ccccc1)N[C@H]1[C@H](OCc2ccccc2)CCC[C@@]12C(=O)N(Cc1ccccc1)c1ccc(-c3cnccn3)cc12	5	x	x	x	0	x
CCNC(=O)COC(=O)c1cc(C)n(-c2ccccc2)c1C	0	-2	0	-1	3	x
COc1cc(OC)c(OC)cc1/C=N/NC(=O)c1cnccn1	0	-2	6.2*	1	3	4
COC(=O)CNC(=O)c1ccc(=O)oc1	1	-7	5.8*	0	1	5.3*
CCN(CC)S(=O)(=O)c1ccc(N/N=C/c2ccc(O)cc2)nc1	-3	-4	5.7*	-4	-3	4.9*
CC1CC(C)C[N+](=C2C=C(N3CCCC3)CC(C)(C)C2)C1 (stereo not given)	-1	-10	5.8*	5	1	4
Cc1ccc(Cn2c(=O)n(CCC(=O)NCc3ccc4c(c3)OCO4)c(=O)c3ccccc32)cc1	4	-2	-1	5	-2	x
Cc1ccc(C2(c3noc(CN4CCC(C(=O)N5CCOCC5)CC4)n3)CCCC2)cc1	3	-1	4.7*	0	0	0
COc1cc(/C=C2/C(C)=C(C#N)c3nc(N)c(C#N)c(C)c32)ccc1OCC(=O)O	-1	x	5.0*	x	2	2
CCOC(=O)CC[C@@]1(C(=O)OCC)C[C@@H](CC(=O)NCc2cccc3ccccc23)C(=O)N2CCCC=C21	-6	x	x	x	-3	x
COc1ccc(C2CC(=O)C(c3ccccc3)=CN2Cc2ccccc2)cc1 (stereo not given)	1	x	0	x	-3	x
N#C/C(=C/Nc1ccccc1)c1ccsc1	-4	-15	4.8*	0	-6	2
O=C(C1CCCN(c2ncnc3c2nc2n3CCCCC2)C1)N1CCN(c2ccc(Cl)cc2)CC1 (stereo not given)	6	-1	0	5	1	x
O=[N+]([O-])c1ccc(N/N=C2\CC3CC=CC23)cc1 (stereo not given)	-1	-14	1	3	-6	x
O=C(CSc1nnc(-c2ccncc2)n1-c1ccc(Br)cc1)c1ccccc1	-12	x	x	x	-9	x
COc1cc(/C(C)=N/NC(=O)c2ccc(CSc3nncn3C)cc2)cc(OC)c1OC	3	3	1	4	-2	x
CC(=O)N1C[C@@H](c2c[nH]c3ccccc23)C=C[C@H]1C(=O)NS(=O)(=O)c1ccc(C)cc1	6	x	x	x	-4	x
SMILES	NPR2 activator	bovine MsrA act	MsrA inhibitor	HTR2A ag	NPR1 activator	MsrA inh confirm
COc1cc(C=O)ccc1O	7	-8	6.2*	1	1	3
CCOc1ccc(N(C)S(=O)(=O)c2cc(-c3cc(C)no3)ccc2C(C)C)cc1	3	-11	11*	4	-3	12*
CS(=O)(=O)c1nc(-c2ccc(Br)cc2)cs1	-8	x	x	x	-2	x
COc1ccc(NC(=O)c2sc3nc(N4CCOCC4)c4c(c3c2N)CC(C)(C)OC4)cc1	9	-3	0	7	14	x
COc1cc(/C=N/n2c(C)nc3ccccc3c2=O)ccc1O	-8	-3	5.4*	6	0	3
O=C(CNCc1ccccc1[N+](=O)[O-])N1CCC2(CC1)OCCO2	-5	x	x	x	-3	x
COc1ccc(/C=N/N=C2\SCC(=O)N2c2c(C)n(C)n(-c3ccccc3)c2=O)cc1OC	2	-5	5.7*	-1	0	4
C=CCNC(=O)CN(C(=O)c1ccncn1)c1cccc(Br)c1	-10	x	x	x	-3	x
CCOC(=O)CSc1nc(=O)n2ccc(C)cc2n1	-3	-4	4.7*	1	-4	0
O=C(COC(=O)c1cc(S(=O)(=O)N2CCCCC2)ccc1N1CCOCC1)c1ccccc1Cl	13	-2	2	-1	0	x
Cc1cc(C)nc(NS(=O)(=O)c2ccc(N/C=C3\CCCC3=O)cc2)n1	1	-8	5.2*	1	-4	5.5*
CCN(c1ccc(OC)cc1)S(=O)(=O)c1cc(-c2cc(C)no2)ccc1C(C)C	0	0	1	3	-6	x
c1coc(-c2nnc3n2N=C(c2ccc4c(c2)OCO4)CS3)c1	17	x	x	x	21	x
COc1ccc2cc3cc(C(=O)NCC4CCCO4)oc3nc2c1 (stereo not given)	2	-5	6.2*	2	6	4
Cc1nonc1C1CCCN1Cc1cn[nH]c1-c1ccc(-c2ccccc2)cc1 (stereo not given)	-7	-5	29*	-6	-3	22*
C/C(=N\Nc1ccc([N+](=O)[O-])cc1[N+](=O)[O-])c1cccnc1	-11	-1	13*	1	-4	16*
Nc1nonc1-c1nc2ccccc2n1CC(=O)N/N=C/c1ccc(-c2ccccc2C(=O)O)o1	-1	-8	7.3*	-1	0	6.9*
Cc1ccc(C2=NS(=O)(=O)N(C)C(C(=O)N3CCCCC3)=C2)cc1	0	-3	5.0*	-4	3	3
COc1ccc(CN2C(=O)CN(S(C)(=O)=O)CC2(C)c2nnnn2C2CCCCC2)cc1 (stereo not given)	2	x	x	x	6	x
CS(=O)(=O)Nc1cccc(-c2cn3c(n2)SCC3)c1	4	-10	1	5	-3	x
Cc1cc(OCC(=O)N2CCc3ccccc3C2)c2c(-c3ccccc3)cc(=O)oc2c1	-23	-3	15*	-3	-38	14*
O=C(N/N=C/c1cn(-c2cccs2)nc1-c1ccccc1)c1ccccc1Br	-1	-3	6.5*	2	1	2
COc1ccc(S[C@]2(C(=O)N(C)C)CC(=O)N(C(=O)Nc3ccc(C)c(Cl)c3)[C@@H]2c2ccc(OC)cc2)cc1	7	x	x	x	2	x
S=C1NC2(CCCCC2)Nc2ccccc21	0	-6	6.4*	-5	-3	7.2*
Cc1ccccc1C(=O)n1ccc2ccc(-c3ccc4ccn(Cc5ccccc5)c4c3)cc21	2	x	x	x	0	x
CCOC(=O)C1=C(CSc2nccn2C)NC(=O)NC1c1cc(C)ccc1C (stereo not given)	-16	-10	-1	0	-18	x

Screens as filed in PubChem.
